In PubChem BioAssay AID1508600 (Functional Genomics Laboratory (NCATS/FGL), 2020):
The campaign covered roughly 53,000 sequences. About 3,700 (7%) were called active. The entries come from a sample that favours actives as a whole. A number with no mark means an inactive call.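 Rule for the calls: active = gene knockdowns whose robust z-score for IL-1 alpha signal is at least 2 or at most -2, so actives lie on both sides; inactive = the rest.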

assay: Components of the Cytosolic LPS Sensing Pathway: Gene Identification via Genome-wide siRNA Screen; details: RAW264.7 macrophages, IL-1a HTRF, actives lie on both sides, screened at 100 nM (by protocol), cells primed 5 h with Pam3CSK4 first;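 note: robust z of the log signal after scaling to non-targeting control siRNA wells of the plate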
In short: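 RAW264.7; siRNA 100 nM final, RNAiMAX, 48h 37 degrees C; Pam3CSK4 5 h; LipidA + TransIT-TKO 24 h; IL-1a HTRF; CellTiter-Glo viability; robust z vs negative-control median.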

| Sequence | z-score |
| --- | --- |
| GGUUCAACACGAUGUUCGATT against Nr1i2 | 0.162 |
| GGACCAGGGCAAAAUAUGATT against Pate6 | 0.727 |
| GGAAAUAUGAUAGAAUGCCTT against Pramel32 | 0.17 |
| GGCCAAAGUACUUUGUUCCTT against Pdpr | 3.63 (active) |
| GGGACGGAGAAAAGCUUUUTT against Olfr419 | 3.92 (active) |
| GCAUAUGCGAACAGUAAAATT against Rab28 | -0.182 |
| GCUAUGGGAUAUGAGCUGATT against Antkmt | -0.75 |
| CCAAAAAGUUCAGUGUAAUTT against Rad9b | -1.09 |
| GCGAGCCAAGUUUGAACUUTT against Elovl6 | 1.42 |
| GGUAGACCUAGAACAGCACTT against Ttyh2 | -0.495 |
| GCUAGAGGUGACUGAUGUCTT against Tti1 | -1.26 |
| GCCUGUUCUCAAGACUGACTT against Sema4a | 2.06 (active) |
| GGAUCACCAGACCUUUUUCTT against St7l | -1.94 |
| GCUCUACUGCUUCCUUGUUTT against Olfr229 | -0.338 |
| GCUUGGCCGUGAUUGUUGCTT against Fndc10 | 2.35 (active) |
| GGAGGUGGAAUCUUUCCCUTT against Aplp1 | -1.68 |
| GCUGGAAUAUAGGAAUGUCTT against Pex11g | -0.0512 |
| GGGUUCAGAGGUCAUCAACTT against Lin37 | -1.95 |
| CCAGUGAUCAGUUUUAACGTT against Adamts20 | 0.184 |
| GGUAUGGUUUCUAUAACAATT against Arsj | 0.814 |
| GGCCUACAGCUGGAAAGAATT against Chrm1 | 0.418 |
| UGAAGCUGUCCCGGACUAATT against Shf | 0.731 |

| Sequence | z-score |
| --- | --- |
| GCCUUUUUACAGCUCAGGUTT against Zfp975 | -0.623 |
| GGCGGAAAUCUUGAGCAAATT against Slc28a2 | 4.39 (active) |
| GGCUUUCUUCAACCUGAGUTT against Duoxa1 | -2.43 (active) |
| GGACUGACUGGAUUUUUCCTT against Adamts12 | -0.102 |
| GGAAGCAGAGCAGCUGUUUTT against Skiv2l | -0.567 |
| GGAAAAUCUCCGUUGUCUCTT against Acin1 | -2.76 (active) |
| GGAAGUCAGACAGAUUUAATT against Prss33 | 2.69 (active) |
| CGACUGGGUCUUAUGUUUATT against Tas2r121 | -0.105 |
| GUAAGUUGUUUGAGGAAAGTT against Defb3 | 2.08 (active) |
| GCCAAAUAUUAUUCCUACATT against Sec63 | -0.282 |
| GGUAUUUAGAAACAUCAGUTT against Wls | -2.16 (active) |
| GGAGACUCUCACCUAUCAUTT against Doc2g | -0.458 |
| GGAAGUAGAUUAGAUGGUATT against Akt3 | 0.52 |
| GGAAUAGUGAAGGUACUUUTT against Cer1 | 2.4 (active) |
| GGUGUUCUUUGACAGUGCCTT against Atp5d | 0.107 |
| GGGUUCAUUUUUGGCUUUCTT against Serpina3m | 0.0735 |
| GGAGAAAUCCCUUCACGGUTT against Mas1 | 0.449 |
| GGUUGCUAUGAUUUUUGUUTT against Itsn1 | 0.52 |
| GCACAUUUUAGCCUAAUGGTT against Tpm3 | -0.785 |
| GGUAAAGUGAACUGUACCUTT against Vstm5 | 0.843 |
| GGGUUGAAAGAGCUUGCCATT against Vmn1r198 | -2.56 (active) |
| GGAGUAUAACUAUGGCUUCTT against Mvb12a | 0.689 |

| Sequence | z-score |
| --- | --- |
| GGCCUACGACAAAUCCAAATT against Csrp2 | 1.14 |
| GGUGAUGCAGCAGAUCAUUTT against Nfyc | 0.0427 |
| CCCUGGUAAACACCAAUAGTT against Ctnna1 | 0.849 |
| GCUGUCAAAUUAACCUGUGTT against Spin2c | -2.31 (active) |
| GGGUCUCCAAUCCCUCAGUTT against Kir3dl2 | 0.489 |
| GCUCCUACGUGUCAGCCUUTT against Skor1 | -0.815 |
| GCUACUCAGUCAUUGAGCCTT against Tatdn2 | -1.85 |
| GGUGGUAAUUGGUGUGGCATT against Slc9b2 | -0.188 |
| GCUUUACUAUGUGAGAAAUTT against Ryk | -1.89 |
| GAAGAAGGAAAAAAACCCATT against Sec61b | -1.19 |
| GGAUUCACUAGCAUUGUAGTT against Guca1b | -0.725 |
| GCCCUCGGACUGAAAACAATT against Chrm5 | -0.227 |
| GGAUUAUGGGAAUUAACUATT against Mpdz | 1.06 |
| GCCAUUUGAAGUGUUUAAATT against Kctd12 | -0.103 |
| GGCUCAAGGUUUUCUCUACTT against Olfr710 | -0.0341 |
| CGUGCUGGUAACGGAAUUGTT against Ptger2 | 2.29 (active) |
| GGCCGUGUUAUCCAGAUUGTT against Prkcd | 1.43 |
| CCCAAGCACCAGCCCUAUATT against Frmd8 | -1.58 |
| GGGUAAUCAGAUUGAAAGATT against Dnah5 | 0.0753 |
| GGAAUAUCAGAAUACCAUCTT against Cnpy4 | 0.89 |
| GGAUAUGCUGAGGUGGUGGTT against Cpsf7 | -1.07 |
| CGCAGAGUUAAUUUCUUGUTT against Rchy1 | 0.995 |

| Sequence | z-score |
| --- | --- |
| GCUGAAAUAGUUGCUAAAUTT against Usp6nl | 0.443 |
| GCUAUGACUUCAACGACUATT against Pcsk4 | -0.309 |
| GGAAAGUGCAUCAUAGACATT against Thrb | 0.153 |
| GGAGUUCCUCAUGAAGAUGTT against Tmem241 | -1.27 |
| CCAUUUAAUCCAUAUUUCCTT against Gnao1 | -2.05 (active) |
| GGAGAGAAAUUUGACACUCTT against Mgrn1 | -0.0326 |
| GCUUGUGGAUUCGAUUUGGTT against Gtf3c5 | 0.485 |
| GGUUUAACUUUAAUGAUGGTT against Cacna1e | -1.39 |
| GGAGAAAUAAGUGCAGGUGTT against Rhox2a | -0.622 |
| GCAUCUGGGACAUUUAGAGTT against Cd200r3 | -1.08 |
| GCAUUUAAGGACCUUGUAATT against Olfr813 | -1.5 |
| CGUUGUCAAAAGGACCCAUTT against Pvr | -0.766 |
| GGCCACCAAGACCAAUGAUTT against Akap8 | 0.154 |
| GGAGAAACAGAAGUAUUGATT against Nsa2 | -0.559 |
| GCUGUUAAAACUCUCGUUATT against Pdk3 | 2.02 (active) |
| CCUUGUCGAGCACAUGAGATT against Zfp69 | 0.0825 |
| AAGAAUACUCAGAUCAGUUTT against Magee2 | 0.111 |
| GGAUCUGUACAAGACUUAUTT against Olfr800 | -0.011 |
| CCCAUGAUCUGGAAGAGACTT against Il1a | -2.08 (active) |
| GGAUGAGUUAAGUUUCUCATT against Sh3d19 | -1.57 |
| GGCACAGAAAAUCUUCAAATT against Ap2a1 | 0.97 |
| GGAAAAACUGAAACAGUUUTT against Eif3a | 1.06 |

| Sequence | z-score |
| --- | --- |
| CCUUGUUCAAAAAGAUGGCTT against Serpina1f | -2.08 (active) |
| GCCAUAUGAUAAUAUAGAGTT against Gbp6 | -0.574 |
| GCUUGCUGACCUGAAGUGATT against Krt17 | 0.262 |
| GGAAGAACUCAAGAGGGAATT against Plpp2 | -0.775 |
| GCCGCUACACAUCAAACCATT against Zc3h3 | -0.336 |
| GGUUAAAUAUGUAAACCACTT against Slco2b1 | 0.0949 |
| GCACCUCCUUAUGUGUCAUTT against Chrm2 | 0.729 |
| GGAGAGUAAAACCAAUACATT against Fam76a | -0.0433 |
| GGGUGCAUAUGUUUGAAGCTT against Copb2 | -2.5 (active) |
| GGACUAUGGUGGGAACUAGTT against Tas2r119 | -0.564 |
| CGGGAUAGCUGUCCUGUUATT against Mrps14 | 0.127 |
| GGAUCAAUUGGCACUAGACTT against Zfp787 | -1.31 |
| GGAGCAACAGCCAAAUACCTT against Hmgb4 | 2.39 (active) |
| GGUGGUGGCAGAAAUGAAUTT against Dpep2 | -0.946 |
| GACCACAAUAUUGAGGAUCTT against Zfp119b | -0.329 |
| GGAGAGCAUUCCCAUUGCUTT against Ddx6 | -2 (active) |
| GCGAACGAGACACUUCAAUTT against Pla2g4a | 1.51 |
| CCAGACUACGGUGCUAAGATT against Defb21 | 2.49 (active) |
| CGCCAAACAGGCUAGAUCUTT against Ephb2 | -0.101 |
| GGAGAUGCUAGAAAUUGUGTT against Hpca | -0.909 |
